Hit rate of the full screen: of about 5,500 compounds, about 2,000 (36%) were called active. Not shown: some 18% with an inconclusive outcome. Rule as the data show it: active = normalized growth mostly below about 0.91 (no sharp cut-off); inconclusive = no clear call, values can overlap the other calls; inactive = mostly above about 0.92. The list shows a part of the results.
Assay: chemical genetic growth profiling, strain panel (AID 1159580);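 also: tested at 20 µM; growth read once vehicle control cultures reached saturation at 30 °C; 1 = growth at the plate median or of vehicle wells; lower values mean less growth of the strain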
Settings: S. cerevisiae deletion strains, growth OD

Measured: normalized growth

CC[C@]1(O)CC2CN(CCc3c([nH]c4ccccc34)[C@@](C(=O)OC)(c3cc4c(cc3OC)N(C)[C@H]3[C@@](O)(C(=O)OC)[C@H](OC(C)=O)[C@]5(CC)C=CCN6CC[C@]43[C@@H]65)C2)C1 (stereo not given in full)
inactive: locus YAL021C, strain ccr4, stronger effect = lower value 1 | locus YAL026C, strain drs2, stronger effect = lower value 0.948 | locus YAL030W, strain snc1, stronger effect = lower value 0.985 | locus YBL061C, strain skt5, stronger effect = lower value 0.975 | locus YBR009C, strain hhf1, stronger effect = lower value 0.941 | locus YBR023C, strain chs3, stronger effect = lower value 0.984 | locus YBR171W, strain sec66, stronger effect = lower value 0.959 | locus YBR231C, strain swc5, stronger effect = lower value 0.982 | locus YBR279W, strain paf1, stronger effect = lower value 0.98 | locus YCL011C, strain gbp2, stronger effect = lower value 0.983 | locus YCL016C, strain dcc1, stronger effect = lower value 1.01 | locus YCL061C, strain MRC1, stronger effect = lower value 1.02 | locus YCL069W, strain vba3, stronger effect = lower value 0.969 | locus YCR088W, strain abp1, stronger effect = lower value 0.974 | locus YDL005C, strain med2, stronger effect = lower value 0.972 | locus YDL040C, strain nat1, stronger effect = lower value 0.969 | locus YDR001C, strain nth1, stronger effect = lower value 0.973 | locus YDR069C, strain doa4, stronger effect = lower value 1 | locus YDR137W, strain rgp1, stronger effect = lower value 0.979 | locus YDR159W, strain sac3, stronger effect = lower value 0.928 | locus YDR195W, strain ref2 0.951 | locus YDR297W, strain sur2, stronger effect = lower value 0.975 | locus YDR334W, strain swr1, stronger effect = lower value 0.955 | locus YDR335W, strain msn5, stronger effect = lower value 0.981 | locus YDR392W, strain spt3, stronger effect = lower value 0.859 | locus YEL003W, strain gim4, stronger effect = lower value 0.954 | locus YEL037C, strain rad23, stronger effect = lower value 0.963 | locus YEL061C, strain CIN8 (second series), stronger effect = lower value 0.962 | locus YER015W, strain faa2, stronger effect = lower value 0.961 | locus YER016W, strain bim1, stronger effect = lower value 0.989 | locus YER111C, strain swi4, stronger effect = lower value 0.972 | locus YER155C, strain BEM2 (second series), stronger effect = lower value 0.907 | locus YFR010W, strain ubp6, stronger effect = lower value 0.948 | locus YGL167C, strain pmr1, stronger effect = lower value 0.972 | locus YGL173C, strain kem1, stronger effect = lower value 0.976 | locus YGL227W, strain vid30, stronger effect = lower value 0.947 | locus YGL240W, strain doc1, stronger effect = lower value 0.954 | locus YGL253W, strain hxk2, stronger effect = lower value 1.01 | locus YHR013C, strain ard1, stronger effect = lower value 0.949 | locus YHR027C, strain rpn1, stronger effect = lower value 0.957 | locus YHR030C, strain SLT2, stronger effect = lower value 0.991 | locus YHR079C, strain IRE1, stronger effect = lower value 0.975 | locus YHR142W, strain chs7, stronger effect = lower value 1.02 | locus YJL092W, strain hpr5, stronger effect = lower value 0.973 | locus YJL095W, strain BCK1 (second series), stronger effect = lower value 0.978 | locus YJL095W, strain BCK1, stronger effect = lower value 0.992 | locus YJL115W, strain asf1, stronger effect = lower value 0.956 | locus YJL129C, strain trk1, stronger effect = lower value 0.986 | locus YJL154C, strain vps35, stronger effect = lower value 0.965 | locus YJL164C, strain tpk1, stronger effect = lower value 0.956 | locus YJL166W, strain qcr8, stronger effect = lower value 0.998 | locus YJL187C, strain SWE1, stronger effect = lower value 0.974 | locus YJR066W, strain TOR1, stronger effect = lower value 0.965 | locus YKL160W, strain elf1, stronger effect = lower value 1.05 | locus YKR026C, strain gcn3, stronger effect = lower value 0.975 | locus YKR091W, strain srl3, stronger effect = lower value 0.98 | locus YLL001W, strain dnm1, stronger effect = lower value 1.05 | locus YLL026W, stronger effect = lower value 0.979 | locus YLL041C, strain sdh2, stronger effect = lower value 0.964 | locus YLR027C, strain aat2, stronger effect = lower value 0.987 | locus YLR113W, strain HOG1, stronger effect = lower value 0.955 | locus YLR221C, strain rsa3, stronger effect = lower value 1.04 | locus YLR258W, strain gsy2, stronger effect = lower value 0.979 | locus YLR262C, strain YPT6 (second series), stronger effect = lower value 0.968 | locus YLR320W, strain mms22, stronger effect = lower value 1.04 | locus YLR342W, strain FKS1, stronger effect = lower value 0.977 | locus YLR357W, strain rsc2, stronger effect = lower value 0.974 | locus YLR370C, strain arc18, stronger effect = lower value 0.989 | locus YLR384C, strain iki3, stronger effect = lower value 0.967 | locus YML120C, strain ndi1, stronger effect = lower value 1.01 | locus YMR058W, strain fet3, stronger effect = lower value 0.977 | locus YMR125W, strain sto1, stronger effect = lower value 1.02 | locus YMR129W, stronger effect = lower value 0.967 | locus YMR205C, strain PFK2, stronger effect = lower value 1.01 | locus YMR231W, strain pep5, stronger effect = lower value 0.966 | locus YNL071W, strain lat1, stronger effect = lower value 0.963 | locus YNL183C, strain NPR1, stronger effect = lower value 0.928 | locus YNL209W, strain ssb2, stronger effect = lower value 0.973 | locus YNL248C, strain rpa49, stronger effect = lower value 1.04 | locus YNL322C, strain KRE1 (second series), stronger effect = lower value 0.977 | locus YNR049C, strain mso1, stronger effect = lower value 0.969 | locus YOR001W, strain rrp6, stronger effect = lower value 0.923 | locus YOR070C, strain gyp1, stronger effect = lower value 1 | locus YOR080W, strain dia2, stronger effect = lower value 0.96 | locus YOR083W, strain WHI5, stronger effect = lower value 1.04 | locus YOR106W, strain vam3, stronger effect = lower value 1.03 | locus YOR231W, strain MKK1, stronger effect = lower value 0.952 | locus YOR265W, strain rbl2, stronger effect = lower value 0.987 | locus YOR270C, strain vph1, stronger effect = lower value 1.06 | locus YOR290C, strain snf2, stronger effect = lower value 1.01 | locus YPL051W, strain arl3, stronger effect = lower value 1.01 | locus YPL078C, strain atp4, stronger effect = lower value 1.04 | locus YPL106C, strain sse1, stronger effect = lower value 0.931 | locus YPL240C, strain hsp82, stronger effect = lower value 0.963 | locus YPL256C, strain CLN2, stronger effect = lower value 0.942

— PubChem BioAssay AID1159580 (chemical genetic matrix, 2015)
